Where “and” joins values, the source holds several entries; their conditions need not be identical. Equal values may be shown once. About 83,000 compounds went through this panel and 20% of them were active in at least one assay; those are over-represented in the sample as a whole.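 How to read the values: 0–100, growth inhibition (40 = 60% inhibited); 0, no net growth; -100 to 0, cell death (-40 = 40% of starting cells died; -100 = all dead).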 Values without a mark were called inactive. Calls of active or inactive are those of the source.
Each compound was assayed on HCT-15 colon (assay: NCI-60 one-dose screen, 48 h (100 = growth as untreated, 0 = no growth, -100 = all killed)). Conditions: 10 µM unless noted.
Protocol: Growth inhibition of the HCT-15 human tumor cell line is measured as a screen for anti-cancer activity. Cells are grown in 96 well plates and exposed to the test compound for 48 hours. Compounds are tested at a single concentration, which is 10^-5 M for most compounds. The reported endpoint is percent growth (GI% or GIPRCNT), where numbers from 0 - 100% represent growth inhibition, and numbers from -100% - 0 represent cell death. For example, a value of 40 represents 60% growth inhibition. A value of 0 means no net growth occurred over the course of the experiment. A value of -40 indicates 40% of cells at the beginning of the experiment died by the end of the experiment. A value of -100 means all cells are dead at the end of the experiment.
NCI-60 Human Tumor Cell Lines Screen was performed using the standard one-dose NCI protocol, which is described in more detail at https://dtp.cancer.gov/discovery_development/nci-60/default.htm.
Compounds with GIPRCNT values below 10 were considered active. Activity score was based on GIPRCNT using the following formula: […]
Score is 0 for GIPRCNT values of 100 or above, 50 for GIPRCNT values of 0, and 100 for GIPRCNT values of -100.
`O=c1[nH]c(=O)[nH]c(=O)[nH]1` was tested, and the growth was 160%.
`O=C(O)C(Br)CBr` (stereo not given) showed a growth of 90.8%.
Work on `O=NN(c1ccccc1)c1ccccc1` yielded a growth of 103%.
In the case of `CN1CCN(c2ccc(Cl)cc2)CC1`, the growth is reported as 20.1%.
In the case of `COc1cc(/C=C\[N+](=O)[O-])ccc1OCc1ccccc1`, the growth is reported as -11.7% (active).
With `CCCN1C(=O)NC(=O)C(CC)(N2C(=O)c3c(F)c(F)c(F)c(F)c3C2=O)C1=O` (stereo not given) the growth was -51.8% (active).
In the case of `O=C=Nc1ccc(Br)cc1`, the growth is reported as 96.5%.
With `N#CC(C#N)=Cc1cccc(F)c1` the growth was 105%.
For `O=C(Cc1ccccc1)NC(O)C(Cl)(Cl)Cl` (stereo not given), the growth was 118%.
In the case of `Nc1ccc(S(=O)(=O)F)cc1`, the growth is reported as 107%.
In the case of `O=c1[nH]c(=O)n(Cl)c(=O)n1Cl`, the growth is reported as 111% and 108%.
In the case of `CCCCCCCCCCCCCCCC[n+]1ccccc1`, the growth is reported as 17.1% and 15.2%.
For `CC[CH2][Sn]([Cl])([Cl])[CH2]CC.Oc1ccccc1C=NCCN=Cc1ccccc1O`, the growth was 59.8% and 60.4%.
In the case of `CCN1C(=O)NC(=O)C(C)(N2C(=O)c3c(F)c(F)c(F)c(F)c3C2=O)C1=O` (stereo not given), the growth is reported as 5.26% (active).
`N#CCc1ccc(CC#N)cc1` showed a growth of 96.5%.
For `O=C1NC(=O)C(=C/C=C/c2ccccc2)C(=O)N1`, the growth was 8.86% (active).
`O=NN1CCCCC1` was tested, and the growth was 106%.
For `CC1=C2[C@H]3OC(=O)[C@@H](C)[C@@H]3CC[C@@]2(C)C=CC1=O`, the growth was 95.3%.
`COc1ccc(O)c2c(=O)c3c(OC)cc4c(c3oc12)[C@@H]1C=CO[C@@H]1O4` gave a growth of 53.3%.
With `Cc1cc(NC(=O)NCCCOc2ccc(N3C(N)=NC(N)=NC3(C)C)cc2Cl)ccc1S(=O)(=O)F` the growth was 90.2%.
Work on `Cc1ccc(C(=O)O[C@H](C(=O)O)[C@H](OC(=O)c2ccc(C)cc2)C(=O)O)cc1` yielded a growth of 101%.
`O=Cc1cn(Cc2ccccc2)c2ccccc12` gave a growth of 106%.
With `C#Cc1cccc(Nc2nc(Cl)nc3cc(NC(=O)CF)ccc23)c1` the growth was 35.4%.
With `C[C@]12CCc3sc(Nc4ccc(O)cc4)nc3C1=CC[C@@H]1[C@@H]2CC[C@]2(C)C(=O)CC[C@@H]12` the growth was -68% (active).
Work on `COc1cc2c(cc1OC)[C@@H]1C(=O)c3ccc4c(c3O[C@@H]1CO2)C[C@H](C(C)C)O4` yielded a growth of 79.1%.
With `CC/C(Cc1ccccc1)=C(\c1ccc(OCCN2CCCC2)cc1)c1ccc(OC(=O)NCc2ccccc2)cc1` the growth was -11.5% (active).
Compound `C[C@]12CCc3nc(-c4ccc(O)c(O)c4)sc3C1=CC[C@@H]1[C@@H]2CC[C@]2(C)C(=O)CC[C@@H]12` has a growth of 26%.
In the case of `CCCCS(=O)(=O)Cl`, the growth is reported as 108%.
Compound `CC(=O)Cc1ccc2c(c1)OCO2` has a growth of 113%.
`C=CCOC(=O)C(Br)CC` (stereo not given) was tested, and the growth was 108%.
In the case of `CC[C@H](CC[C@@H](C)[C@H]1CC[C@H]2[C@@H]3CC[C@H]4C[C@]5(CC[C@]4(C)[C@H]3CC[C@]12C)OO[C@](C)(C(F)(F)F)O5)C(C)C`, the growth is reported as 97%.
`c1ccc2c(c1)O[As](O[As]1Oc3ccccc3O1)O2` showed a growth of 29.9%.
`Cn1cc(C(=O)C[n+]2ccccc2)c2ccccc21` gave a growth of 110%.
For `COC12CC3(C)C(C4=CC(=O)OC4)CCC3(O)C3CCC4=CC(=O)CCC4(CO1)C32` (stereo not given), the growth was 101%.
In the case of `O=S1(=O)OCCO1`, the growth is reported as 99%.
`C/C(=N/OC(=O)N(C)C)c1ccc(Cl)c(Cl)c1` was tested, and the growth was 107%.
In the case of `COc1ccc(N(CC(=O)NCCC[Te]c2ccccc2)C(=O)c2ccccc2)cc1`, the growth is reported as 9.28% (active).
`CC1=CC(=O)CCC12CCOC2=O` (stereo not given) showed a growth of 98.7%.
For `Cc1ccc(N2CCN(CCC#N)CC2)cc1`, the growth was 97.2%.
With `CCC(=O)C(CC(C)[N+](C)(C)C)(c1ccccc1)c1ccccc1` (stereo not given) the growth was 97.6%.
